GCN5L2 inh = qHTS Assay for Inhibitors of GCN5L2 | Potency, µM (series often up to 58.9 µM), inactives show at the top dose activity change, negative = inhibition, hits mostly inhibitors | GCN5L2 HAT assay, ThioGlo1 CoA-SH fluorescence | hit rate 0.21% among 390,000 | Histone acetyltransferase KAT2A (Homo sapiens), Q92830
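GCN5L2 (20nM final) in 50mM HEPES, 0.1mM EDTA pH 7.5, 0.01% Tween-20 was preincubated 15 min at room temperature with compound, then given ThioGlo1 (50uM), H3(1-25) peptide (75uM) and acetyl-CoA (70uM); CoA-thiol fluorescence (Ex340/Em540) was read at 0 and 20 min.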
VDR inh = Inhibitors of the vitamin D receptor (VDR): qHTS | Potency, µM, for the others: max response, negative = inhibition, actives largely listed as inhibitors | VDR-SRC2-3 peptide fluorescence polarization, 2 h | hit rate 0.93% among 400,000 | Vitamin D3 receptor (Homo sapiens), P11473
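Inhibition of the VDR/SRC2-3 peptide interaction is quantified by fluorescence polarization. Compounds (23 nl, pintool) incubate with the reagents for 2 hours at ambient room temperature.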
PLK1 PBD inh = qHTS for Inhibitors of PLK1-PDB (polo-like kinase 1 - polo-box domain): Primary Screen; Serine/threonine-protein kinase PLK1 (Homo sapiens), P53350; Plk1 PBD binding of FITC phosphopeptide, fluorescence polarization; Potency, µM, without a hit: max response, negative = inhibition, usual class: inhibitors; hit rate 2.8% among 360,000; AID 720504, 2013; further: series mostly up to about 57 µM; nearly all actives have a fitted effect of over 65% in size
12-LOX inh = Primary qHTS assay for inhibitors of human arachidonate 12S-lipoxygenase (ALOX12): Round 2; hit rate 1.1% among 580,000; Potency, µM (highest dose often 108 µM), for inactives: at the top dose activity change, negative = inhibition, hits mostly inhibitors; AID 1671190, 2021; purified 12hLO, xylenol orange hydroperoxide absorbance; Polyunsaturated fatty acid lipoxygenase ALOX12 (Homo sapiens), P18054
Target sequence (P18054 whole entry, looked up): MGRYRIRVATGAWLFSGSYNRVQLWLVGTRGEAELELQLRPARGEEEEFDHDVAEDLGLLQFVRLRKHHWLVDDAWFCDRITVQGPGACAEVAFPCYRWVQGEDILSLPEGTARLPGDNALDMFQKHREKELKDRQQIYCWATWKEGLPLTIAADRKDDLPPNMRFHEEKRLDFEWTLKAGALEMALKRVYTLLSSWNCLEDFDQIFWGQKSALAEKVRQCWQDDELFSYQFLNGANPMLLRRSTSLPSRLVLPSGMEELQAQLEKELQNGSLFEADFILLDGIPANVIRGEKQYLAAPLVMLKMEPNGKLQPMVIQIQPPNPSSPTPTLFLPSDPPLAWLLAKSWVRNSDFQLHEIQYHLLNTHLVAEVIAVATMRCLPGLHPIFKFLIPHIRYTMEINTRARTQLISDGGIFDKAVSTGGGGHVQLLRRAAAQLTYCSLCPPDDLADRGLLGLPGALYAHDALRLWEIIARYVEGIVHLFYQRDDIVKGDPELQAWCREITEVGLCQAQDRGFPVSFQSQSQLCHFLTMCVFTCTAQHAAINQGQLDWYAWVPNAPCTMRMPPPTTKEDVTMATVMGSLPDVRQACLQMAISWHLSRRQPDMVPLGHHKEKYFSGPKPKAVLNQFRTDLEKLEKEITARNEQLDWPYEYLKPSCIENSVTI
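Hydroperoxide product was detected by ferrous iron/xylenol orange as the 573 to 405 nm absorbance ratio. Arachidonic acid at 40 uM (final) was turned over for 30 min at room temperature by 150 nM human 12hLO, pH 7.0 Hepes buffer, after 15 min compound preincubation.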
Numbers without * were called inactive; u = inconclusive; x = no result shown; [ ] = remark or other dose. An excerpt weighted towards active compounds, which were near 3% of everything screened. The call rests on the fitted dose curve; in most records, active means well fitted curve in the direction sought with a large enough effect; inconclusive means small, poorly fitted or top-dose-only effect, or another doubt; inactive means no such curve, though single readings can be large; an effect the other way counts as inactive or inconclusive. On the % scale 0 is the no-effect control and ±100 the full control effect; potency means the concentration at half of the fitted maximal effect.

SMILES	GCN5L2 inh	VDR inh	PLK1 PBD inh	12-LOX inh
O=C(Cc1cccs1)Nc1ccc(-c2nc3cc(Cl)ccc3o2)cc1	x	x	x	6%
CC(C1=C(O)CC(C)(C)CC1=O)C1=C(O)CC(C)(C)CC1=O	x	x	x	-12%
CC1CCCC(N2CCN(Cc3ccc(Cl)cc3)CC2)C1 (stereo unspecified)	x	x	x	0.79µM*
CCN1CCC(N2CCC(Oc3ccccc3-c3nc(-c4ccncc4)no3)C2)CC1 (stereo unspecified)	x	x	x	52%
COCCn1c(=O)[nH]c(=O)c2c3c(cnc21)C(=O)CC(c1ccccc1)C3 (stereo unspecified)	x	x	x	16%
O=C(CSCc1ccc(Cl)cc1)Nc1ccc(O)cc1C(=O)O	0%	-4%	-12%	6.3µM*
Oc1ccc(-c2nc(-c3cc4ccccc4o3)cs2)cc1	x	x	x	11µM*
CCCNc1c(NC(=O)c2ccccc2OC)c(=O)oc2ccccc12	x	x	x	-20%
O=C(Cn1cc2c(n1)CCCCC2)Nc1ccccc1Cl	0%	11%	5%	1%
COc1cc(/C=C2\SC(=O)N(CC(=O)Nc3cccc(C)c3)C2=O)cc([N+](=O)[O-])c1O	-10%	71µM*	9.5µM*	u
COc1cc(C(=O)OCc2cc(=O)oc3c(C)c(C)ccc23)ccc1OC(F)F	-1%	u	24µM*	-3%
CC1=C(CCC(=O)O)c2cc3nc(cc4[nH]c(cc5[nH]c(cc1n2)c(C)c5C(C)O)c(C)c4C(C)O)C(C)=C3CCC(=O)O (stereo unspecified)	1%	18µM*	x	x
Cn1c(SCC(=O)NC2CC2)nnc1-c1ccccc1	-11%	-5%	-6%	-7%
COc1ccc(CN2C[C@@H](F)[C@@H](OCc3nc4ccc(C)cc4[nH]3)C2)cc1	x	x	x	24%[176 µM]
O=C(CCc1ncc(-c2ccccc2)o1)NC(C1CC1)C1CC1	x	x	x	100%
O=C(O)CN1C(=O)/C(=C\c2cccc(OCc3ccc(Cl)cc3)c2)SC1=S	-12%	50µM*	21µM*	u
Cc1ccc(NC(=O)Cn2nc(C)cc2C)cc1	-1%	-12%	-6%	0%
COCCCNC(=O)c1cc(-c2ccccc2)nc2ccc(C)cc12	x	x	x	-10%
COCCn1c(SCc2ccc(F)cc2)nc2c1c(=O)[nH]c(=O)n2C	-4%	u	11µM*	u
Cc1ccc(N(Cc2cc3cccc(C)c3[nH]c2=O)S(=O)(=O)c2ccccc2)c(C)c1	-7%	u	15µM*	x
CN(C)c1ccc(/C=C2\C(=O)Nc3ccccc32)cc1	-25%	u	x	-7%
CC1CCC(C(C)C)C(OC(=O)C[n+]2cccc(C(N)=O)c2)C1 (stereo unspecified)	u	u	2.4µM*	u
CCCC(=O)N(C1CC(C)C(C#N)(C#N)C1(C#N)C#N)N(C)C (stereo unspecified)	-13%	8.9µM*	6µM*	0%
Cc1ccc(S(=O)(=O)/N=C2\C=C(Nc3ccc(O)cc3)C(=O)c3ccccc32)cc1	-15%	14%	-6%	x
CC1=C(C(=O)Nc2cccnc2)C(c2ccccn2)n2nnnc2N1 (stereo unspecified)	7.1µM*	9%	4%	0%
SMILES	GCN5L2 inh	VDR inh	PLK1 PBD inh	12-LOX inh
Cc1cc(C)c(C)c(S(=O)(=O)N2C(=S)NC(=O)C2CC(C)C)c1C (stereo unspecified)	0%	5%	-22%	31%
COc1cccc(C(=O)N2CCC3(CC2)NC(=O)N(c2cccc(F)c2)N3)c1OC	x	x	x	3.2µM*
COC(=O)c1ccc(NCc2cc(O)ccc2O)cc1O	x	-16%	-6%	5µM*
COc1ccc(Cn2nccc2NC(=O)c2cc(=O)c3cc(C)ccc3o2)cc1	x	x	x	12%
CC1(C)C2CCC1(C)C(OC(=O)C[n+]1ccccc1)C2 (stereo unspecified)	0%	22µM*	19µM*	19%
CC1CCCN(C(=O)CN2C(=O)CSc3ccc(S(=O)(=O)N4CCOCC4)cc32)C1 (stereo unspecified)	-1%	-1%	27µM*	-29%
Cc1cccc(NC(=S)NC(C)CCc2ccccc2)c1 (stereo unspecified)	-12%	-2%	-7%	40µM*
O=C(CNc1cccc(S(=O)(=O)N2CCOCC2)c1)N1CCN(C(=O)c2cccs2)CC1	x	x	x	6%
O=C(CSC1CCCCC1)c1ccc(O)cc1O	x	x	x	45µM*
O=[N+]([O-])c1ccc(O)c(-c2nn[nH]n2)c1	-15%	-23%	3.4µM*	0%
Cc1cccc(Nc2nc(-c3ccc(F)c(C)c3)cs2)n1	-20%	-5%	-1%	u
COc1ccc2[nH]c(C(=O)NCC(=O)N3CCCCCCNC(=O)CC3c3ccccc3)cc2c1 (stereo unspecified)	x	x	x	16%
CCCOc1ccccc1C(=O)Nc1nonc1CC	x	x	x	1%
COc1cc2c(cc1OC)-c1c(c(C(=O)Nc3cccnc3)nn1-c1ccccc1)C2	x	x	x	37%

High-throughput results deposited in PubChem by National Center for Advancing Translational Sciences (NCATS).
